This is a sample that favours compounds with a hit; in the whole collection about 22% have one here.
LmPK inh: blocks Leishmania mexicana pyruvate kinase activity; AID 1721; purified LmPK, Kinase-Glo ATP luminescence, 1 h; actives 0.37% (n = 290,000); Potency, µM (doses to about 57.5 µM), inactives show at the highest dose activity change, negative = inhibition, usual class: inhibitors; Q27686; note: potency is the fitted concentration of half-maximal effect; % is set by controls: 0 for no effect and ±100 for the full control effect
Target sequence (Q27686 whole entry, looked up): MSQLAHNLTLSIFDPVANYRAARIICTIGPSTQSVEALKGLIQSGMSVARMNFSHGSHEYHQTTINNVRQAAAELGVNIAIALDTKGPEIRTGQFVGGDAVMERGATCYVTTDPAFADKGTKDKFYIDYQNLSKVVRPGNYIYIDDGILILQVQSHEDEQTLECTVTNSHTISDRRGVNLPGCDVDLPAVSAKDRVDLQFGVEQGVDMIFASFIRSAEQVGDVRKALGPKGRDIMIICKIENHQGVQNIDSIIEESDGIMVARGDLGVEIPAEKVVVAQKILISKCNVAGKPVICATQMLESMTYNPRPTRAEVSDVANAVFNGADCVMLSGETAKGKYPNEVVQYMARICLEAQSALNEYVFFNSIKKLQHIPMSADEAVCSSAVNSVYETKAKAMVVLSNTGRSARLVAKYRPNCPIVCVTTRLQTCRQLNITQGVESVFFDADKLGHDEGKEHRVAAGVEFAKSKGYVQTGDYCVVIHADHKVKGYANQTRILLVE
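Purified LmPK (0.1 nM) with 0.5 mM PEP and 0.1 mM ADP in imidazole buffer pH 7.2 with MgCl2/KCl, 1 h at room temperature. ATP formed was read by luciferase luminescence and normalized to no-enzyme and uninhibited controls.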
Pf growth 96h: P. falciparum growth inhibition at 96 hour, primary screen for plastid delayed-death inhibitors; AID 504834; Potency, µM (highest dose often 28.7 µM), for inactives: top-dose activity change, negative = inhibition, actives largely listed as inhibitors; P. falciparum luciferase reporter growth, 96 h; actives 6.9% (n = 320,000); note: potency is the fitted concentration of half-maximal effect; % is set by controls: 0 for no effect and ±100 for the full control effect
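Two-generation exposure (96 h) targets delayed-death phenotype. Reporter parasites carrying integrated firefly luciferase, in red cells at 2% hematocrit and 0.05% parasitemia final, kept at 37 C, 5% CO2; luminescence loss indicates inhibition.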
Pf growth 48h: inhibits P. falciparum growth in the first generation, 48 h; P. falciparum luciferase growth in erythrocytes, 48 h; Potency, µM (top dose mostly 28.7 µM), for the others: top-dose activity change, negative = inhibition, hits mostly inhibitors; actives 5.9% (n = 310,000); note: potency is the fitted concentration of half-maximal effect; % is set by controls: 0 for no effect and ±100 for the full control effect
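Growth was read as firefly luciferase luminescence after a 48 h, 37 C, 5% CO2 exposure of compounds to reporter-bearing P. falciparum cultures (0.1% parasitemia, 2% hematocrit final) in Albumax-supplemented RPMI 1640.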
Cycloheximide cs: counter-screen hit for Shiga toxin inhibitors, cycloheximide; actives 12% (n = 300,000); cell reporter, cycloheximide protein synthesis inhibition counterscreen; max response, %; in the data active = max response mostly above about 13%, no sharp cut-off; inactive = mostly below about 14%; note: read at 38.3 µM for the half of the compounds with a filed dose; 0% is about no effect
Shiga inhibitor: Shiga toxin inhibition. inhibition, % at 38.7 µM. AID 2315. Vero cells, Shiga toxin protein synthesis inhibition reporter. actives 9.2% (n = 290,000); in the data active = inhibition mostly above about 28%, no sharp cut-off; inactive = mostly below about 43%; note: 0% is about no effect
* hit, by the source's call; ? = inconclusive; · = no result shown; [ ] = another dose, or the depositor's remark. Unless noted, calls come from the whole dose curve; as a rule, active = well fitted inhibition curve with a large enough effect; inconclusive = small, poorly fitted or top-dose-only effect, or another doubt; inactive = no such curve, though single readings can be large or run the other way.

SMILES	LmPK inh	Pf growth 96h	Pf growth 48h	Cycloheximide cs	Shiga inhibitor
COc1ccc(C(=O)Nc2cccc(C(=O)N3CCCC3)c2)cc1	0%	32%	97%	11*	9
CCCN1C2CCCC1CC(NC(=O)c1ccccc1Br)C2 (configuration not stated)	0%	37%	13%	3	10
Oc1ccc2ccccc2c1C=Nc1ccc(Cl)cn1	4%	13µM*	-1%	4	6
Cc1cc(C(=O)CSc2cccc[n+]2[O-])c(C)n1-c1ccc(Br)cc1	7%	6.6µM*	17%	35*	91*
CC1=NN(C(=O)c2ccccc2)C(O)(c2ccc(Br)cc2)C1 (configuration not stated)	0%	3.7µM*	?	44*	68*
Fc1ccccc1OCCSc1ncnc2nc[nH]c12	1%	4.7µM*	62%	36*	76*
COc1ccc(CNC(=O)[C@H](CCSC)NC(=O)N2CCn3c2nc2ccccc23)cc1	9%	2%	?	-3	-2
C=CCOC(=O)c1[nH]c2c(c1C)C(=O)CC(c1ccco1)C2 (configuration not stated)	0%	-86%	5.2µM*	-2	-3
Cc1ccccc1C(=O)NCC(=O)OC(C)C(=O)NCc1ccco1 (configuration not stated)	·	-2%	28%	·	·
CC1(c2cnc(Nc3ccccc3)s2)CCC(=O)O1 (configuration not stated)	2%	47%	53%	34*	64*
O=c1ccc(-c2n[nH]c(=S)n2-c2ccc(F)c(Cl)c2)n[nH]1	-18%	?	-18%[5.75 µM]	-3	14
Cc1cccc(OCCSc2nnc(-c3ccoc3C)n2C)c1	0%	12µM*	-3%	5	35
Cc1cc(OCCCn2c(CCNC(=O)C3CCCCC3)nc3ccccc32)ccc1Cl	·	·	·	-2	-3
Cc1onc(-c2ccccc2Cl)c1C(=O)N1CCC(C)CC1	5%	-6%	15%	-7	-7
Cc1ccc(S(=O)(=O)N(C)C)cc1NC(=O)c1cc(S(=O)(=O)N2CCCCC2)ccc1N1CCOCC1	·	?	-19%	·	·
Cc1cc(C)cc(N2C(=O)CN(Cc3ccccc3)C2=S)c1	0%	4.7µM*	15µM*	-1	-2
CCCC(C)NC(=O)c1cccc(Oc2ccccc2)c1 (configuration not stated)	-9%	3%	5%	23*	60*
CCOC(=O)c1c(C)nc2c3ccccc3ccn12	-16%	21%	257%	32*	37*
CCN1C(=S)SC(=O)C1=C1C=C(C)N(CCOC)C(C)=C1	-1%	?	238%	44*	107*
Cc1cc([N+](=O)[O-])ccc1NC(=O)c1cncc(Br)c1	3%	224%	4%	-4	-4
O=C(Nc1cc(Sc2ccccn2)cc([N+](=O)[O-])c1)c1cccc(Cl)c1	1%	20%	9.3µM*	9	8
C=C(C)C1CC=C(C)/C(=N\NC(=S)Nc2ccc(C)cc2)C1 (configuration not stated)	4%	10µM*	15µM*	23*	54*
O=C(Nc1ccc(N2CCN(Cc3ccccc3)CC2)cc1)c1ccccc1[N+](=O)[O-]	-1%	28%	1%	-3	-4
CC(/C=C/c1ccc2c(c1)OCO2)=N\NC(=O)C(O)c1ccccc1 (configuration not stated)	-5%	?	-1%	6	10
COc1ccc(CN(CCN)C2CC(C)N(C)CC2C)cc1 (configuration not stated)	-1%	?	?	2	-5
SMILES	LmPK inh	Pf growth 96h	Pf growth 48h	Cycloheximide cs	Shiga inhibitor
C=CCS(=O)(=O)N1CCC(CCOc2ccccc2)(C(=O)OCC)CC1	11%	12%	-28%	-2	2
O=C(Nc1cc2ccccc2oc1=O)c1ccccc1	4.5µM*	11%	386%	31*	87*
COCCN(C(=O)c1ccc(COc2ccccc2)o1)c1c(N)n(CC(C)C)c(=O)[nH]c1=O	·	?	-15%	·	·
O=C(Nc1ccc(Cl)c(NC(=O)c2cccs2)c1)c1ccco1	1%	-20%	15%	7	-11
CN(C)C(CNC(=O)c1cc2ccccc2oc1=O)c1ccccc1 (configuration not stated)	-8%	35%	26%	27*	90*
O=S(=O)(c1ccc(Br)s1)N1CCN(CCc2ccccc2)CC1	·	-20%	-19%	·	·
CC(=O)Nc1cccc(NC(=S)Nc2cccc3ccccc23)c1	-18%	45%	19%	44*	84*
O=C(Nc1ccc(C(=O)N2CCCCC2)cc1)C1=CSCCO1	?	?	61%	28*	84*
CCCCOc1cccc(C(=O)N(Cc2ccccc2)C2CCS(=O)(=O)C2)c1 (configuration not stated)	2%	-4%	-27%	2	-11
COc1ccccc1CN1CCNC(=O)C1CC(=O)NCc1cn(C)nc1C (configuration not stated)	7%	-8%	33%	4	17
O=C(Nc1ccc(NC(=O)C23CC4CC(CC(C4)C2)C3)cn1)c1ccco1	2%	?	23%	48*	69*
COc1ccccc1CN(Cc1nc2ccccc2c(=O)[nH]1)C(=O)Nc1ccc(C)cc1	5%	·	?	19*	40

Bioassay records (PubChem)
